Source: paper PMC12136788
The full ranking holds about 24,000 sequences; the median of “enrichment r” is about 0.99, and the highest 2% start at about 3.7. What follows is part of a selection rich in the highest values, with near analogues and random picks from the rest.

T1: UNK ZnF1-3 (human, UniProt Q9C0B0 31-174)
T1 sequence: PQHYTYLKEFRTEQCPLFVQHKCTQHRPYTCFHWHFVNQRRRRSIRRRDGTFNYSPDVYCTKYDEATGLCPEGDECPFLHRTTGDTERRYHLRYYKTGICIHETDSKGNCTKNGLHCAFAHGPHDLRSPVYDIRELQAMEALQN

B1: chr11:4127340:4127341:+_ENSG00000167325_ENST00000300738|hu_mus|hu_hu_hu_mus_False|28_38 (ssRNA)
RNA: GGGAGUUCUACAGUCCGACGAUCGGCAUAGUCAGGGUGCUUCGUGGUCAAGGUCGCGGCUGUCUCAGCAGCCAGGGUGUCCAGUUCCACUGUGGUGACCCCACUGUACAAGCCUUGGAUUACUUUCAUGGUGAUCUGAGCAGGCAACAGAGGAUUGAGCAUCA
B2: chr2:202488911:202488912:-_ENSG00000155755_ENST00000286196|hu_mus|hu_hu_hu_mus_False|58_68 (ssRNA)
RNA: GGGAGUUCUACAGUCCGACGAUCAUUGAAACAUUUUUCAUAAUCUCCAGUAGCAUUUCAGCAUUAUUAAUCAAAAAAUCUAUUACAAAUACAUGUAUCUUAUAAAAAUACACUUAAAAACACGAGUGGGGAGCGCAGGCGCCACAACAGAGGAUUGAGCAUCA
B3: chr17:62500844:62500845:-_ENSG00000108654_ENST00000583239|hu_hu|FALSE|FALSE (ssRNA)
RNA: GGGAGUUCUACAGUCCGACGAUCCUUGAUAAAAAUUCUUCUCAAAUUUAGGCAGCUCAUCAAGAUUCCACUUCUUUUUAACUAAUUUCUCCCCAGGGUUUCCAAACUUCUUUCCAGAUAAGGGCCCUGCCCUACUUCCUCCAACAACAGAGGAUUGAGCAUCA
B4: chr2:202488911:202488912:-_ENSG00000155755_ENST00000286196|hu_mus|hu_hu_hu_mus_False|18_78 (ssRNA)
RNA: GGGAGUUCUACAGUCCGACGAUCAUUGAAACAUUUUUCAUAAUCUCCAGUAGCAUUCAGUAUUAUAGUAACAAAAGCUCAAUUGUAAAUACAUGUAUCUUAUAAAAAUACACUUAAAUUUAAAAACGGGGAGCGCAGGCGCCACAACAGAGGAUUGAGCAUCA
B5: chr15:96529919:96529920:-_ENSMUSG00000022462_ENSMUST00000023099|mus_hu|FALSE|FALSE (ssRNA)
RNA: GGGAGUUCUACAGUCCGACGAUCUCUCUAUUCUCACGCAGACGUCUUCAGUGGGUUUCUCUCAGUCAAAUACAAAUCAUAAAAAACAAACAAAAAAUUUCCCCAAAUCCAACAACAGGCAGGAAAAAUAAUUUUAAUAAAAAACAACAGAGGAUUGAGCAUCA
B6: chr2:202488911:202488912:-_ENSG00000155755_ENST00000286196|hu_mus|hu_hu_hu_mus_False|18_68 (ssRNA)
RNA: GGGAGUUCUACAGUCCGACGAUCAUUGAAACAUUUUUCAUAAUCUCCAGUAGCAUUUCAGCAUUAUUAAUCAAAAACUCAAUUGUAAAUACAUGUAUCUUAUAAAAAUACACUUAAAUUUAAAAACGGGGAGCGCAGGCGCCACAACAGAGGAUUGAGCAUCA
B7: chr4:24541891:24541892:-_ENSG00000109606_ENST00000336812|perfect_dup|FALSE|FALSE (ssRNA)
RNA: GGGAGUUCUACAGUCCGACGAUCGGAUCCCAAUUCAGUCAGAUCUCCAUCAUCAUUUAAAGCAGCCAAAUAAUUCAAAAGUUCUAGGGCUCUCAUCAGAGUUUCAGGAGCUGGUGGGUCCAUAAAAUCAAAGUGUACCAAGUCCAACAGAGGAUUGAGCAUCA
B8: chr2:216981417:216981418:+_ENSG00000079246_ENST00000392132|hu_hu|hu_hu_hu_mus_True|48_48 (ssRNA)
RNA: GGGAGUUCUACAGUCCGACGAUCCUGAUACUGGUCCUUGCCAGCAAGGGCAUUAUCAGUGCCAUCUGUGCCAUAGAGGACUAACGCAAUCUCAUCCUUGCUCUCCGAAAAUACCUGUCGUUGGACAAACAUAGUCAUCACUUUCAACAGAGGAUUGAGCAUCA
B9: 132431906_132432936_2116_CDS_ENSG00000170606_ENST00000304858|human|control|control (ssRNA)
RNA: GGGAGUUCUACAGUCCGACGAUCUCUCAUUUCAUACACAUAUUCCUCCACUGCGUUCUUAGCAUCAUUCCGCUCCUUCUCCAGUUUAUCCUGCAUGAUCAUCUUACCCUCAUUUUCAAUGUACAAGUUGAGCAUCUCUCUGUCCAACAGAGGAUUGAGCAUCA
B10: 96523144_96524318_649_CDS_ENSMUSG00000031751_ENSMUST00000053766|mouse|control|control (ssRNA)
RNA: GGGAGUUCUACAGUCCGACGAUCGGAAAGGUAUUCAAAUCUGUCUUUGCAGAGCUGAACCAUCAGAUGCAGGAAGACAAGUCCAGCAAACCAGAGGCACCACAUCACCACUUCCUCCACAGUCUGGACAUUCAGCACUCCAAACAACAGAGGAUUGAGCAUCA
B11: chr18:33606911:33606912:-_ENSG00000141425_ENST00000399022|hu_mus|FALSE|FALSE (ssRNA)
RNA: GGGAGUUCUACAGUCCGACGAUCUUCCAAUUUAUGUUCUUUCUCUGCAAGGGCUUCCUUUUGACAACGAAGAAAAUCUGCUAACAUUCGGGUGAGUUGCUUUCUAUCAUCUAUUUCUGCCGCCAGUCUGCCAUUAUAAUCUGCCAACAGAGGAUUGAGCAUCA
B12: chr12:48362563:48362564:+_ENSG00000134291_ENST00000256686|hu_hu|hu_hu_hu_mus_False|58_88 (ssRNA)
RNA: GGGAGUUCUACAGUCCGACGAUCUCCGUCAAGCCCUUCGAUAGACCCAUAGACUCUAAACUGUAAUCACUUUGUAUUUCUAAAAAAAAGAAACGCCAAAAACUUUCCAAAAAGCGGGGGUGGGGUGAGGCGGGAGGGGGAGGUCAACAGAGGAUUGAGCAUCA
B13: 419052_420092_3597_CDS_ENSG00000073614_ENST00000399788|human|control|control (ssRNA)
RNA: GGGAGUUCUACAGUCCGACGAUCUUCUAUUAGUUCUUUUACUUUUUUCCUCCUAUUUUUGCCACUCCCAUAUACACCAAUGUCGGUCCGGGGGCUCAGCACCUGUAACAAUGUAUGGCUAGAAUUCUUCUUAAGAAACGUCCGCAACAGAGGAUUGAGCAUCA
B14: chr7:888068:888069:+_ENSG00000164828_ENST00000456758|hu_hu|motif|central (ssRNA)
RNA: GGGAGUUCUACAGUCCGACGAUCUUGAACUAAAAAUGAUGAAAAAGAUGAUGCAGUGUAUCUGGCCAGCCACAAAAUCCGGUUCACGUAGAAAGACGCACCGCAUUUUUGAUUCCUGUCCCUAGAAUAAACUCUCGACACGGGCAACAGAGGAUUGAGCAUCA

The binders below were run against T1, UNK ZnF1-3 (assay: nsRBNS (natural sequence RNA bind-n-seq); RBNS binding buffer (assumed for nsRBNS): 25 mM Tris pH 7.5, 150 mM KCl, 3 mM MgCl2, 0.01% Triton X-100, 500 ug/ml BSA, 20 U/ml SUPERase-In, 4 C; UNK is unkempt and MSI1 is Musashi-1; names of the RNAs are library labels; protein concentration not given here; high values mean tight binding).

Binder	binding signal [enrichment R]
B1	1.08
B2	14
B3	1.55
B4	5.43
B5	3.81
B6	7.64
B7	1.58
B8	0.666
B9	0.774
B10	2.02
B11	0.802
B12	1.85
B13	0.677
B14	1.34
